Screening data: PubChem, several laboratories
Autophagy HCS = alters autophagy in cells; calls only at 10 µM (by protocol); MEF GFP-LC3 puncta imaging; test concentration mostly 10 µM; 190,000 tested, 0.98% active;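 active = percentage of spot-positive cells more than 3 SD above its plate mean, without a fluorescence outlier flag or 80% toxicity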
L major viab = Leishmania major promastigote growth inhibition | inhibition, % at 10 µM | AID 1063 | Leishmania major promastigotes, resazurin fluorescence viability | 200,000 tested, 9% active; in the data active = inhibition above about 50%;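 also: promastigotes grown with compound for 44 hours at 28 °C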
Insulin prom inh = TRM-6 insulin promoter activity inhibition | TRM-6 cells (human fetal islet line), insulin promoter-eGFP reporter, imaging; reporter expression induced with tamoxifen | inhibition, % at 2 µM | 130,000 tested, 0.9% active;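 active = inhibition above the mean plus 3 SD, with well images judged a real hit on visual review, cut at about 60% in these data, passing the limit was not always enough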
WT yeast gro inh = growth inhibition of WT yeast, mitochondrial fusion screen. mitochondrial fusion phenotypic screen, WT strain. AID 1362. 190,000 tested, 2.1% active. inhibition, % at 10 µM; in the data active = inhibition above about 58%; tested in S. cerevisiae
Insulin prom up = MIN6 insulin promoter up-regulation; MIN6 insulin promoter-GFP reporter, high-content imaging; active compounds read high; AID 1625; z-score at 5 µM; 190,000 tested, 0.3% active;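 active = z-score above 3 at 5 µM with at least 500 cells counted in the well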
Hits are given with their value; - = inactive; . = no result shown; + = active, no number. An excerpt weighted towards active compounds, which were near 11% of everything screened.

SMILES	Autophagy HCS	L major viab	Insulin prom inh	WT yeast gro inh	Insulin prom up
O=C(COc1cccc(Br)c1)NN=C1c2ccccc2-c2ccccc21	-	-	.	-	-
COC(=O)C(NC(=O)CNS(=O)(=O)c1ccc(Br)cc1)c1ccccc1 (stereo not given)	-	-	-	-	-
Cc1cc(CC(C)C)n(-c2nc3ccccc3c(=O)n2OCc2ccccc2)n1	-	-	-	65	-
COc1ccc(Cl)cc1NC(=O)NC(C)C	-	95	.	-	-
COc1cnc(-c2ccccn2)nc1Oc1ccccc1	-	-	-	-	-
COC(=O)c1ccccc1S(=O)(=O)N(CCCN1CCOCC1)Cc1cccs1	-	-	-	-	.
CCCCNC(=S)NC(=O)c1ccc(Cl)cc1Cl	-	-	.	-	3.14
COc1cccc(/C=N/NC(N)=S)c1OS(=O)(=O)c1ccccc1	-	-	-	-	.
CCn1c(C)nc2cc(C(=O)N/N=C/c3ccc(OC)cc3)ccc21	-	-	.	-	-
CCc1ccc(NC(=S)N(Cc2ccccc2)Cc2ccccn2)cc1	-	-	-	68	-
COc1ccccc1CNC(=O)CSc1ccc(-c2cccc([N+](=O)[O-])c2)nn1	-	-	.	-	-
CCOC(=O)C1CCN(c2c(N3CCCC(C(=O)OCC)C3)c(=O)c2=O)CC1 (stereo not given)	.	-	.	-	.
Cc1ccc(CC(=O)Nc2ccccc2-c2ccccc2)cc1C	-	70.0	-	-	-
CCCC[C@@H]1C[C@H]1[C@@H](NC(=O)c1ccco1)c1ccc(Cl)cc1	-	-	-	73	-
Cc1ccc(S(=O)(=O)Oc2ccccc2/C=N/NC(N)=S)cc1	+	-	-	-	-
CN(C)/C=C(\C#N)C(=O)N/N=C(\CC(=O)C(F)(F)F)c1ccco1	-	-	.	-	-
CC1OC23CCCCC2C(C#N)(C(=N)O3)C1(C#N)C#N (stereo not given)	-	-	77	-	-
CC(=O)c1ccc(NC(=O)Nc2cccc(Cl)c2)cc1	-	-	-	72	.
Cc1ccc2[nH]c(=O)c3cc(C(=O)N(CCCOC(C)C)Cc4ccco4)sc3c2c1	-	75	.	-	-
Cc1cc(C)n2nc(C(=O)Nc3ccc4c(c3)OCO4)nc2n1	-	67	-	-	-
CC(=O)Nc1cc(C)nn1-c1nc(C)cc(C)n1	-	-	-	-	-
O=C(Nc1cccc(C(F)(F)F)c1)C(=O)N1CCCCC1	-	-	.	-	-
CN1C(=O)C(/C(N)=N/NC(=O)c2ccccc2)C2CC1(C)Oc1ccccc12 (stereo not given)	-	-	.	-	.
O=C(c1ccccc1OCc1ccccc1Br)N1CCN(c2ncccn2)CC1	-	68	.	-	.
COc1cc(/C=N/NC(=O)c2cc(-c3ccco3)nc3ccccc23)cc(OC)c1O	.	.	.	.	-
SMILES	Autophagy HCS	L major viab	Insulin prom inh	WT yeast gro inh	Insulin prom up
Cc1cc(NC(=O)c2ccc3c(c2)OCO3)no1	-	-	85	-	-
CN(C)CCNC(=O)CNC(=S)N(Cc1ccccc1)Cc1ccccc1F	-	-	-	-	-
O=c1c2ccccc2nc(/C=C/c2ccc([N+](=O)[O-])cc2)n1CCCO	-	60	-	-	-
S=C(NC1CCCCC1)N1CCn2cccc2C1c1ccncc1 (stereo not given)	-	-	-	-	-
CC(=O)Nc1cccc(Oc2ncnc3scc(-c4ccc(C(C)C)cc4)c23)c1	-	-	-	72	-
CCOc1ccc(/C=C/C(O)=C2/C(=O)NC3(C)CC2c2ccccc2O3)cc1OC (stereo not given)	+	-	-	-	-
COc1ccc(OC)c(CN2C(=O)c3ccccc3C2C(=O)NCc2cccnc2)c1 (stereo not given)	-	-	-	-	-
O=c1cc(CN2CCN(S(=O)(=O)c3ccc4ccccc4c3)CC2)nc2sccn12	-	-	-	-	-
CCCCCC(=O)Nc1cc(N(C)C)nc2ccccc12	-	-	.	64	.
Cn1c(N)c(C(=O)COC(=O)CNS(=O)(=O)c2ccc(Cl)c(Cl)c2)c(=O)n(C)c1=O	-	-	-	-	-
COc1ccccc1NC(=O)c1ccc(S(=O)(=O)N2CCOCC2)cc1	-	-	-	-	.
O=C(COc1ccc(Cl)cc1)NCc1nnc(SCC(=O)N2CCCC2)o1	-	-	-	-	-
Cc1cc(C)c(OCC(=O)Nc2nnn(C)n2)c(Br)c1	-	-	-	-	-
COc1ccc2[nH]c(=O)c(C(c3nnnn3C3CCCC3)N3CCN(Cc4ccc5c(c4)OCO5)CC3)cc2c1 (stereo not given)	-	-	-	-	-
CC(Cc1cccs1)NC(=O)Nc1ccc([N+](=O)[O-])cc1 (stereo not given)	-	-	.	-	-
CCNC(=O)c1ccc(C23CC4CC(CC(C4)C2)C3)o1	-	89.0	.	-	-
O=C(OCn1ncc(Cl)c(Cl)c1=O)c1ccccc1Cl	-	101	-	-	.
